Measurements published in the supplement of paper PMC7366291.
Counter-ions that a name gives are not always drawn. ± gives the standard deviation or the standard deviation of the averaged measurements.

What was measured:
Details in all cases: 25 µM; exposure: 24-48 hpf
[1] = system: Danio rerio Tg(wt1b:EGFP) embryo, pronephros; experiment: glomerular separation, fold change vs DMSO control; higher = glomeruli further apart (abnormal)
How it was run: (§1)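 Dechorionated Tg(wt1b:EGFP) zebrafish embryos were treated with 25 μM compound in 0.5% DMSO, in HEPES-buffered E3 with 0.003% PTU, from 24 to 48 hpf at 28.5°C. On maximum projections of dorsal pronephros images, 16 hand-placed reference points in Fiji gave distances and angles, and values more than 2 SD from the feature mean were left out. Results are fold changes over the mean of same-day DMSO-treated embryos.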

[2] = system: Danio rerio Tg(wt1b:EGFP) embryo, pronephros; experiment: glomerular width (mean of left and right), fold change vs DMSO control; higher = wider glomerulus
How it was run: as §1

[3] = system: Danio rerio Tg(wt1b:EGFP) embryo, pronephros; experiment: fraction of imaged embryos annotated as normal kidney; higher = less nephrotoxic; extreme values may be limits of the assay
How it was run: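 The read-out is the proportion of embryos in each treatment manually annotated as normal-kidney. Exposure ran from 24 to 48 hpf at 28.5°C in 12-well plates, using dechorionated Tg(wt1b:EGFP) zebrafish embryos in 5 mM HEPES-buffered E3 with 0.003% PTU, 0.5% DMSO and 25 μM compound. For imaging, larvae were anaesthetised with tricaine, positioned dorsally in agarose-filled 96-well plates and captured by widefield fluorescence (470 nm, 10 z-slices), with scoring done on maximum projections.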

[4] = system: Danio rerio Tg(wt1b:EGFP) embryo, pronephros; experiment: pronephric angle neck segment to proximal convoluted tubule (mean of left and right), fold change vs DMSO control; higher = larger pronephric angle
How it was run: as §1

| SMILES | glomerular separation [1] | glomerular width [2] | fraction of imaged embryos annotated as normal kidney [3] | pronephric angle neck segment [4] |
| --- | --- | --- | --- | --- |
| CC(=O)NC1CCSC1=O (racemic) [N-Acetyl-DL-homocysteine Thiolactone] | 0.761 ± 0.24 | 1.07 ± 0.041 | 0.917 | 1 ± 0.066 |
| CCC1(c2cccc(O)c2)CCCCN(C)C1 (stereo unspecified) [Meptazinol hydrochloride] | 1.01 ± 0.35 | 0.967 ± 0.024 | 0.917 | 0.984 ± 0.06 |
| C#C[C@]1(O)CC[C@H]2[C@@H]3CCC4=CC(=O)CC[C@]4(C)[C@H]3CC[C@@]21C [Ethisterone] | 0.918 ± 0.23 | 1.06 ± 0.071 | 0.909 | 1.065 ± 0.002 |
| CC(C)[N+](C)(CCC(C(N)=O)(c1ccccc1)c1ccccc1)C(C)C [Isopropamide iodide] | 0.996 ± 0.45 | 1.0283 ± 0.001 | 0.818 | 0.983 ± 0.025 |
| CN1CCN(C(=O)OC2c3nccnc3C(=O)N2c2ccc(Cl)cn2)CC1 (stereo unspecified) [Zopiclone] | 1.06 ± 0.41 | 0.93 ± 0.014 | 1 | 0.98709 ± 0.00059 |
| C[C@]12CC[C@H](O)C[C@H]1CC[C@@H]1[C@@H]2C[C@@H](O)[C@]2(C)[C@@H](C3=CC(=O)OC3)CC[C@]12O [Digoxigenin] | 0.711 ± 0.21 | 0.994 ± 0.017 | 0.917 | 0.9639 ± 0.0077 |
| COc1ccc2c(c1)[C@]13CCCC[C@@H]1[C@H](C2)N(C)CC3 [Dextromethorphan hydrobromide monohydrate] | 1.03 ± 0.23 | 0.9098 ± 0.004 | 0.833 | 1.04 ± 0.036 |
| C=CCC1(CC(C)C)C(=O)NC(=O)NC1=O [Butalbital] | 0.97 ± 0.31 | 1.1 ± 0.086 | 0.75 | 1.01 ± 0.11 |
| CC(Cc1ccc(O)cc1)NCC(O)c1cc(O)cc(O)c1 (stereo unspecified) [Fenoterol hydrobromide] | 1.33 ± 0.53 | 1.051 ± 0.0075 | 1 | 0.916 ± 0.028 |
